Only some compounds are listed: those with a hit (about 14% of all), similar ones and a draw of the others.
Giardia FBPA inh = inhibitors of Giardia lamblia fructose-1,6-bisphosphate aldolase. A8B2U2. purified Giardia FBPA. Potency, µM (series often up to 59.6 µM), without a hit: top-dose activity, negative = inhibition, usual class: inhibitors. hit rate 0.71% among 290,000. AID 2451; further: potency means the concentration at half of the fitted maximal effect; nearly all actives have a fitted effect of over 55% in size
Target sequence (A8B2U2 whole entry, looked up): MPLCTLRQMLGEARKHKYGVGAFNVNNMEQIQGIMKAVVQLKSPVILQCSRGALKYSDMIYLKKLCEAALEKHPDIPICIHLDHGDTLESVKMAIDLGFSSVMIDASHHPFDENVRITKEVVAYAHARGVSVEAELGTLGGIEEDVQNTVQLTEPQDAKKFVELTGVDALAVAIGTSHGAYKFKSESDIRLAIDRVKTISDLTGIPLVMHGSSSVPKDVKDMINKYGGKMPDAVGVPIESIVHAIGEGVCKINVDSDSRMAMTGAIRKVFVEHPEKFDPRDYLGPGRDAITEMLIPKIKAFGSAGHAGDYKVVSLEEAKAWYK
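Giardia FBPA (40 nM reagent) was preincubated 10 min at RT with compound (up to 57.5 uM final), then substrate plus GAPDH/TPI/NAD/arsenate coupling system with diaphorase/resazurin was added; resorufin fluorescence (525/598 nm) was read after 20 min.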
HCMV inh = human cytomegalovirus inhibition; HFF cells, HCMV-luciferase reporter, 72 h; stronger effect = lower value; activity change, negative = inhibition, % at 57.5 µM; hit rate 4.5% among 410,000; AID 1259415; in the data active means activity change below about -60%; inconclusive means no clear call, values can overlap the other calls; inactive means above about -39%
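HFF cells seeded 16 h at 37C, treated with compounds, infected with luciferase-reporter HCMV at MOI 1 PFU/cell; luciferase read at 72 h post infection, normalized to buffer-only and Salinomycin controls.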
Sm TGR inh = inhibitors of Schistosoma mansoni thioredoxin glutathione reductase; Q962Y6; purified TGR, DTNB reduction, TNB absorbance 405 nm; Potency, µM (titrated, usually from 114 µM), for inactives: at the top dose activity change, negative = inhibition, usual class: inhibitors; hit rate 3% among 360,000; AID 485364; further: potency means the concentration at half of the fitted maximal effect; nearly all actives have a fitted effect of over 60% in size
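First, TGR (20 nM dispensed) and NADPH were mixed with compound. Second, a 15 min room-temperature incubation followed. Third, further NADPH and then DTNB were added to start the reaction. Finally, TNB absorbance was monitored kinetically.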
Pf growth 96h = P. falciparum growth inhibition at 96 hour, primary screen for plastid delayed-death inhibitors. P. falciparum luciferase reporter growth, 96 h. Potency, µM (doses to about 28.7 µM), for inactives: at the top dose activity change, negative = inhibition, most hits filed as inhibitors. hit rate 6.9% among 320,000. AID 504834; further: potency means the concentration at half of the fitted maximal effect
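Two parasite generations (96 h, 37 C, 5% CO2) of compound exposure in infected erythrocytes (0.05% parasitemia, 2% hematocrit). Luciferase-reporter P. falciparum; decreased luminescence indicates inhibited growth, aimed at apicoplast-acting delayed death.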
Pf growth 48h = inhibits P. falciparum growth in the first generation, 48 h. P. falciparum luciferase growth in erythrocytes, 48 h. Potency, µM (top dose mostly 28.7 µM), for inactives: at the top dose activity change, negative = inhibition, actives largely listed as inhibitors. hit rate 5.9% among 310,000. AID 504832; further: potency means the concentration at half of the fitted maximal effect
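Read-out is firefly luciferase luminescence from an integrated reporter in P. falciparum, so falling signal marks reduced parasite growth. Infected erythrocytes were at 2% hematocrit and 0.1% parasitemia (final) in Albumax-supplemented RPMI 1640.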
The depositor's hits bear a star; ? = inconclusive; . = not tested or not shown; + = active, no number; ! = repeats disagree; [ ] = remark or other dose. Unless noted, the call rests on the fitted dose curve; in most records, active means well fitted curve in the direction sought with a large enough effect; inconclusive means small, poorly fitted or top-dose-only effect, or another doubt; inactive means no such curve, though single readings can be large; an effect the other way counts as inactive or inconclusive. On the % scale 0 is the no-effect control and ±100 the full control effect.

SMILES | Giardia FBPA inh | HCMV inh | Sm TGR inh | Pf growth 96h | Pf growth 48h
Cc1nn(C2CCS(=O)(=O)C2)c(C)c1C=O (centres undefined) | 2% | 61 | -6% | 20% | 29%
COC(=O)[C@H](Cc1ccccc1)NC(=O)c1cc(COc2c(F)cccc2F)on1 | 9% | 14 | -5% | 12µM* | 41%
O=C(c1ccc(Br)cc1)C1CCc2occc2C1=O (centres undefined) | -19% | -12 | 56µM* | . | 9%
COC(=O)c1ccc(C23CC4(C2)[C@H](CN(CC2CCCCC2)[C@@H]4c2ccccc2)C3c2ccccc2)cc1 (some centres undefined) | -1% | 7 | 47% | ? | ?
CC(=O)Nc1ccc(NC(=O)C2(c3cccs3)CCOCC2)cc1 | . | + | 3% | . | .
COC(=O)c1cc2c(c3c4cc(OC)ccc4n(C(=O)c4ccccc4)c13)C(=O)N(Cc1ccco1)C2 | . | -24 | . | . | .
Cc1cnc(NC(=O)c2cccc(S(=O)(=O)N3CC(C)OC(C)C3)c2)s1 (centres undefined) | -14% | -23 | 11% | 13µM* | ?
COc1cccc(CN(C(=O)Cc2c[nH]c3ccccc23)C(C(=O)NC2CCCCC2)c2ccc(C)o2)c1 (centres undefined) | -1% | ? | -7% | ? | 13µM*
COc1ccccc1NS(=O)(=O)c1cc(NC(=O)CCc2nc3ccccc3c(=O)[nH]2)ccc1C | . | -24 | -4% | 10µM* | ?
COc1ccc(NC(=O)c2ccc(-c3ccc([N+](=O)[O-])cc3)o2)cc1OC | -7% | -72* | -10% | 6% | -13%
CCOC(=O)c1sc2ncn(CC(=O)Nc3ccc(OCC)cc3)c(=O)c2c1C | . | -3 | 0% | . | .
CC[N+](C)(CC)CCOC(=O)C(O)(c1ccccc1)C1CCCCC1 (centres undefined) | -7% | ? | 8% | 13µM*! | 12µM*!
O=C(/C=C/c1ccccc1)Nc1cccc(C(=O)O)c1 | -2% | 49 | 9% | ? | 0.26µM*
Oc1ccc(Cl)cc1 | 5% | -14 | . | -16% | -1%
CCCCCCC1=Cc2cc(OC)c(OC)cc2C(CC(=O)/C=C/OC)O1 (centres undefined) | -8%[12.9 µM] | . | . | . | .
COc1ccc(CCNC(=S)Nc2cc(C)cc(C)c2)cc1 | 1% | -29 | 2% | ? | .
Cc1ccc2[nH]c3c(c2c1)CN(C(=O)CN1CCCCC1)CC3 | -2% | 50 | -10% | -3% | ?
COc1cccc(C(=O)C2CCCN(Cc3ccccn3)C2)c1 (centres undefined) | -3% | 46 | -9% | 19% | ?
Nc1ncnc2c1ncn2[C@@H]1O[C@H](C(=O)Nc2ccc(C(=O)N3CCCCC3)cc2)[C@@H](O)[C@H]1O | . | -3 | . | . | .
COc1ccc(Nc2nc(N)nc(CCl)n2)cc1 | 0% | -98* | 35µM* | -87% | -31%
COc1ccc2c(c1)C(C(Nc1ccccc1)c1ccc(Cl)cc1)C(=O)N2C (centres undefined) | . | 18 | . | . | .
CN(C)C(Cc1ccccc1)C(=O)c1c[nH]c2ccccc12 (centres undefined) | 0% | 14 | -14% | ? | .
O=C(NC1CCN(Cc2ccccc2)CC1)c1ccc(Cn2c(=O)c3ccccc3n(Cc3ccc(Cl)cc3)c2=O)cc1 | . | 3 | -1% | . | .
CCCc1c(-c2ccc(F)cc2)ncn1CCc1ccccc1OC | . | -40 | . | . | .
COc1cc2[nH]c(=S)nc(NCC3CCCO3)c2cc1OC (centres undefined) | 4% | 25 | -1% | -2% | ?
SMILES | Giardia FBPA inh | HCMV inh | Sm TGR inh | Pf growth 96h | Pf growth 48h
O=C(c1ccccc1Sc1c(Cl)cccc1[N+](=O)[O-])N1CCOCC1 | 1% | -22 | -2% | ? | 12%
c1csc(CN2CCNCC2)c1 | -1% | 6 | -12% | 10µM* | 16%
CCN1CCN(Cc2ccc(NC(=O)Nc3ccc(SC)cc3)cc2)CC1 | 7% | 32 | 6% | . | 1.7µM*
CCCC(=O)NCCc1c2n(c3ccc(OC)cc13)CCCc1ccccc1-2 | -7% | . | . | . | .
CCN(CC)c1ccc(/C=N/NC(=O)c2nnn(-c3nonc3N)c2CN(C)C2CCCCC2)cc1 | . | -15 | . | . | .
S=c1nc(-c2ccccc2)n(Cc2ccco2)c2c1CCCC2 | -12% | . | 35µM* | -5% | -1%
CC12CCC(C(=O)OC3CCCCC3)(OC1=O)C2(C)C (centres undefined) | 2% | -25 | 12% | 12µM* | 31%
Cc1cc(C)c(C)c(S(=O)(=O)NCC(=O)N2CCCC2)c1C | 4% | -15 | 4% | 19% | -13%

Assay outcomes deposited in PubChem BioAssay by National Center for Advancing Translational Sciences (NCATS).
